Data reported in article PMC4336329 (PLoS ONE, 2015).
The whole screen tested about 310,000 compounds, of which about 14,000 (4.5%) showed an effect of 50% or more. Effects have a minus sign here. The entries come from a sample that favours strong results as a whole.

Biological target: human ether-à-go-go-related gene (hERG) potassium channel (human, UniProt Q12809)
Test: primary screen, population patch clamp on CHO cells stably expressing hERG; higher = less effect of the substance
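Further: peak tail current of the secondary pulse compared with the same well before compound.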

Sequence of human ether-à-go-go-related gene (hERG) potassium channel (Q12809 whole entry, looked up): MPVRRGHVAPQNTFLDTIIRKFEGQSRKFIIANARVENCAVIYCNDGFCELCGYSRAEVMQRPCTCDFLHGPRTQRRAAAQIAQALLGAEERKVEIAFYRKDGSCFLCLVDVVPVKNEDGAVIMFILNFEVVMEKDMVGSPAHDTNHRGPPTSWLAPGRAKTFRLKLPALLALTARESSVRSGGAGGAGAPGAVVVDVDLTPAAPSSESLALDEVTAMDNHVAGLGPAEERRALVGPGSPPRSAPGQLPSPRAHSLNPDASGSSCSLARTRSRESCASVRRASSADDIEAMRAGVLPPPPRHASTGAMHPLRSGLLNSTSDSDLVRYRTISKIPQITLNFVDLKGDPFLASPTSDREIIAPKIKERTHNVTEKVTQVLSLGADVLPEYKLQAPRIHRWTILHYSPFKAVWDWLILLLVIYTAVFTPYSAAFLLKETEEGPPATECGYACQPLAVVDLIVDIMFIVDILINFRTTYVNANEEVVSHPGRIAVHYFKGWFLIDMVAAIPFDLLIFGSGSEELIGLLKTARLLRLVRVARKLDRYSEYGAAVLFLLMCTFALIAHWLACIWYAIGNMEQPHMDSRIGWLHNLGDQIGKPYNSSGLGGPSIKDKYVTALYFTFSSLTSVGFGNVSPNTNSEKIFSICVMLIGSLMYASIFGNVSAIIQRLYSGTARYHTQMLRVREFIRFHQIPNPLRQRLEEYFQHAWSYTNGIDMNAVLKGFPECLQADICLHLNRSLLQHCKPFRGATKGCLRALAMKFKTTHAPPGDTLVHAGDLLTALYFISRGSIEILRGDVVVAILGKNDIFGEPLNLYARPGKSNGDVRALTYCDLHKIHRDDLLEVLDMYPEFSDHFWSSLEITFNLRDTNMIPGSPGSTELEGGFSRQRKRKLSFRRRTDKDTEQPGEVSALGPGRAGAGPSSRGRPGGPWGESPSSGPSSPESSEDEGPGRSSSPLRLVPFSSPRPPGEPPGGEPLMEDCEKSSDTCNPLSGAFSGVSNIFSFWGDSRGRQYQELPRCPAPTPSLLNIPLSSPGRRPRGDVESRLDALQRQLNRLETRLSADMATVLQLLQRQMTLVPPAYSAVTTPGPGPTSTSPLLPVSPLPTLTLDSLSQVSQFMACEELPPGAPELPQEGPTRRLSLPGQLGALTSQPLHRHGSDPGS

SMILES	hERG current change (%, negative = inhibition) at 10uM
CC[C@H](C)Cc1cn([C@@H](CCCN=C(NC(=O)OC(C)(C)C)NC(=O)OC(C)(C)C)C(=O)NCCCCCCCCCCC(=O)N2CCN(C(=O)OC(C)(C)C)CC2)nn1	4.2%
CC1(OC(=O)C2CCCC2)C(=O)C=C2C=C(c3ccsc3)N(Cc3ccco3)C=C2C1=O (centres unmarked)	-23.2%
O=C(c1cccs1)N1CCN(S(=O)(=O)c2ccccc2)CC1	-6.98%
O=C(c1ccccc1)N(Cc1ccc(F)cc1)Cc1nc2ccccc2c(=O)[nH]1	-35%
COCc1ccc(C(=O)N(C)C2CCCN(Cc3ccccc3F)C2)o1 (centres unmarked)	0.722%
O=C(CNC(=O)c1ccco1)N/N=C/c1ccc(O)c([N+](=O)[O-])c1	29.1%
Cl.O=C1[C@H]2CCCC[C@H]2C(=O)N1CCCCN1CCN(c2nsc3ccccc23)CC1	-74.3%
COc1ccccc1OCc1ccc(C(=O)N(C)c2ccccc2)o1	7.76%
CCOC(=O)C1(CCOc2ccccc2)CCN(CC(O)CO)CC1 (centres unmarked)	-26.9%
Cn1c(NNC(=O)c2cccc3ccccc23)cc(=O)n(C)c1=O	6.73%
c1ccc2c(Nc3ccc4c(c3)OCCO4)c3c(nc2c1)CCCC3	-92.4%
COc1ccc(S(=O)(=O)Cc2ccc(C(=O)N3CCN(Cc4ccccc4)CC3)o2)cc1	-33.1%
O=S(=O)(c1ccc(N2CCOCC2)c(Cl)c1)N1CCOCC1	15.5%
CC(C)(C)NS(=O)(=O)c1cc(C(=O)O)ccc1Cl	4.6%
Cc1cc(Cl)ccc1OCC(=O)Nc1cccc(S(=O)(=O)N2CCCC2)c1	-1.87%
O=C(CO/N=C/c1ccccc1OC(F)F)NCc1cccs1	-12.9%
O=C(CNC(=O)c1ccco1)Nc1cccc(Cl)c1	-10.8%
CCCOC(=O)c1ccc(NC(=O)c2cc(OC)c(OC)c(OC)c2Br)cc1	8.82%
Cl.O=C1Cc2ccccc2Sc2cc(OCCCN3CCCCC3)ccc21	-69.8%
Cn1c(N2CCOCC2)c(/C=N/O)c2ccccc21	7.51%
CSc1nc(-c2ccccc2)nc2c1COC(C)(C)C2	5.03%
Cc1ccc(C(=O)N/N=C2\SCC(=O)N2c2cc(C)ccc2C)cc1	8.16%

SMILES	hERG current change (%, negative = inhibition) at 10uM
CCOc1cc(N(CC)CC)ccc1/C=C(/C#N)c1nc2ccccc2[nH]1	0.119%
COc1ccc(C2C(=O)N(C3CCCCC3)CC(=O)N2C2CCCC2)cc1 (centres unmarked)	-12.1%
O=C(O)C(=O)O.O=[N+]([O-])c1ccc(CNC2CCCc3ccccc32)cc1 (centres unmarked)	-51.7%
Cc1cc(OCC(O)CN2CCc3ccccc3C2)cc(C(C)C)c1.Cl (centres unmarked)	-56.2%
COc1ccc(Nc2nnc(SCc3cc(=O)n4ccsc4n3)s2)cc1	-68.9%
COC(=O)Cn1c2ccc(Cl)cc2c2nc(C)sc21	5.43%
Cc1cc(C(F)F)nn1CC(=O)NC1CCCC1	1.56%
COc1ccccc1N1CCN(C2CCCN(Cc3c(F)cccc3F)C2)CC1 (centres unmarked)	-16.3%
Cc1nn(-c2ccccc2)c2[nH]c(=O)c(CNCc3ccc4c(c3)OCO4)cc12	-28.7%
COc1ccccc1NC(=O)C(C)OC(=O)c1ccc(-n2cnnn2)cc1 (centres unmarked)	-87.5%
O=C(CN1CCCCCC1)NN(Cc1ccccc1)c1ccccc1.O=C(O)C(=O)O	-72.3%
CCCN(CCO)Cc1cccc(Br)c1	-0.752%
COC(=O)c1cccc(NC(=O)CSc2nnc(COc3ccccc3)n2C)c1	-7.84%
O=C(NC1CC1)C1CCN(C2CCN(C(=O)c3c(F)cccc3Cl)CC2)CC1	13.3%
CCOc1ccc2ccccc2c1/C=N\NC(=O)OC	12.7%
Cc1csc(NC(=O)c2c(-c3c(F)cccc3Cl)noc2C)n1	-10.9%
Cc1noc2ncnc(N3CCN(c4cccc(Cl)c4)CC3)c12	-52%
CC(Oc1ccc(F)cc1)C(=O)N(CCC1=CCCCC1)c1c(N)n(Cc2ccccc2)c(=O)[nH]c1=O (centres unmarked)	-52%
Cc1ccc(-c2noc(C3CCCN(C(=O)c4cccc(Cl)c4)C3)n2)o1 (centres unmarked)	-43.4%
COc1ccc(C(CNC(=O)COc2ccccc2C)N2CCCCC2)cc1 (centres unmarked)	-20.7%
CCOc1ccccc1N1CC(C(=O)N2CCOCC2)CC1=O (centres unmarked)	13.9%
CC1CCc2nc3ccc(S(=O)(=O)N4CCC(C(=O)NCc5ccccc5Cl)CC4)cc3c(C(=O)O)c2C1 (centres unmarked)	7.04%

SMILES	hERG current change (%, negative = inhibition) at 10uM
CCc1cc(=O)oc2cc(C)cc(OC(C)C(=O)NCC(O)c3ccccc3)c12 (centres unmarked)	4.7%
O=C(c1ccc(Cl)c(S(=O)(=O)N2CCCCCC2)c1)N1CCN(c2ccc(O)cc2)CC1	-50.4%
Cc1ccc(NC(=S)NC2CCCC2)cc1	4.64%
CCOc1ccc(-c2cnc3n2CCC3)cc1.Cl	-18.3%
O=C(COC(=O)COc1ccc2ccccc2c1)Nc1cc(C(F)(F)F)ccc1N1CCOCC1	7.69%
CCOC(=O)C1(CCOC)CCN(Cc2ccc3nonc3c2)CC1	-10.5%
CCOC(=O)COc1ccc(C2CC(C)=NN2c2ccccc2)cc1 (centres unmarked)	-0.31%
CCOC(=O)N1CCN(c2cc3nccnc3cc2F)CC1	-12.5%
CN1/C(=C/C=N/n2cnnc2)C(C)(C)c2ccccc21	-1.92%
Cc1ccc(C(=O)NCC2CCCO2)cc1[N+](=O)[O-] (centres unmarked)	4.29%
Cc1ccc(CN2CCC(NC(=O)c3ccccc3)CC2)cc1	-75%
COc1ccc(OC)c(NC(=O)C2CCN(C(=O)c3cccs3)CC2)c1	15.7%
CCOc1ccc(/C=N/NC(=O)c2ccccc2C)cc1CN1CC2CC(C1)c1cccc(=O)n1C2 (centres unmarked)	-26.8%
CCCNC(=O)C1(CC2CC(c3ccccc3)=NO2)CCN(C(=O)C2CCCC2)CC1 (centres unmarked)	-41.8%
O=C(NC1CCCCCC1)C1CCN(S(=O)(=O)c2ccc(F)cc2)CC1	0.579%
O=C(c1ccccc1)n1ccc2ccccc21	-28%
C/C(=N\OC(=O)c1c(-c2ccccc2Cl)noc1C)c1ccncc1	-58.6%
COc1cccc(CN2CCC(n3nccc3NC(=O)C3CC3)CC2)c1	-44.7%
O=C(CCn1cnnn1)Nc1cccc(F)c1	21.3%
S=c1[nH]nc(COc2ccccc2)n1/N=C/c1ccc(Br)s1	-18.8%
CC(CCc1ccccc1)NC(=O)c1ccccc1Cl (centres unmarked)	-4.82%
Cl.O=C(NN1CCN(Cc2ccccc2Cl)CC1)c1ccc(Cl)cc1	-10.6%

SMILES	hERG current change (%, negative = inhibition) at 10uM
O=C(Nc1nccs1)c1ccc(COc2ccc(F)cc2)o1	8.63%
CCOC(=O)C1CCN(C(=O)COc2ccc(N(C)S(=O)(=O)c3ccc(C)cc3)cc2)CC1	-57.7%
CCNC(=O)NC(=O)C(C)Oc1ccc(C(=O)OC)cc1 (centres unmarked)	3.92%
CCOC(=O)C1=NNC(C(=O)c2ccc(OC)cc2)C1c1ccccc1 (centres unmarked)	-9.43%
CCCCc1ccc(N2C(=NC(=O)C3CCCO3)SC3CS(=O)(=O)CC32)cc1 (centres unmarked)	-56.5%
Oc1oc(-c2ccccc2)nc1/C=N/c1nccs1	13.1%
O=C(COC(=O)c1cc(S(=O)(=O)N2CCOCC2)ccc1F)NC1CCCCC1	-2.25%
O=C(O)c1ccc(NC(CSCc2ccc(F)cc2)C(=O)O)c([N+](=O)[O-])c1 (centres unmarked)	2.41%
O=C(C1COc2ccccc2O1)N1CCN(c2nc3ccccc3s2)CC1 (centres unmarked)	-27.9%
Cc1cc(C(=O)OCn2nnc3ccccc3c2=O)c(C)o1	-6.92%
Cl.O=C(OCC1CCCN2CCCCC12)c1ccc2c(c1)OCO2 (centres unmarked)	-22.8%
COc1cc(-c2[nH]ncc2CN2CCN(c3cccc(C)n3)CC2)cc(OC)c1OC	-47.3%
COCCCNC(=O)CCSc1ccc(Cl)cc1	-8.9%
O=S(=O)(c1ccccc1)c1cnc(-c2ccccc2)nc1N1CCCC1	41.8%
Cc1ccccc1CC1(CO)CCCN(C(=O)c2cc(Cl)ccc2F)C1 (centres unmarked)	-16.5%
CCOc1ccc(OCCCCN2CCCC2)cc1.O=C(O)C(=O)O	-12.2%
CN1CCN(C(=O)CCc2nc3ccccc3c(=O)[nH]2)CC1	21.9%
O=C(c1ccc2c(=O)n3c(nc2c1)CCCCC3)N1CCN(Cc2ccccc2)CC1	-2.69%
COc1cc(N/C(N)=N/c2nc(C)cc(C)n2)c(OC)cc1Cl	-56.7%
COc1ccccc1NC(=O)Nc1cccc(C(=O)O)c1	17.5%
